# In PubChem BioAssay AID1159580 (chemical genetic matrix, 2015):
# The campaign covered roughly 5,500 compounds. About 2,000 (36%) were called active. About 18% were inconclusive and are not listed. The list shows a part of the results. A number with no mark means an inactive call. No stated cut-off is given here; in the data, active means normalized growth mostly below about 0.91 (no sharp cut-off); inconclusive means no clear call, values can overlap the other calls; inactive means mostly above about 0.92.
# Assay: chemical genetic growth profiling, strain panel (AID 1159580);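 further: tested at 20 µM; growth read once vehicle control cultures reached saturation at 30 °C; 1 = growth at the plate median or of vehicle wells; lower values mean less growth of the strain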
# Conditions: S. cerevisiae deletion strains, growth OD
# [1] = locus YAR019C, strain CDC15, hits give low values
# [2] = locus YBL105C, strain PKC1, hits give low values
# [3] = locus YBR135W, strain CKS1, hits give low values
# [4] = locus YBR136W, strain MEC1, hits give low values
# [5] = locus YBR160W, strain CDC28, hits give low values
# [6] = locus YDL017W, strain CDC7, hits give low values
# [7] = locus YDL028C, strain MPS1, hits give low values
# [8] = locus YDL101C, strain DUN1, hits give low values
# [9] = locus YDL108W, strain KIN28, hits give low values
# [10] = locus YDL132W, strain cdc53, hits give low values
# [11] = locus YDL214C, strain PRR2, hits give low values
# [12] = locus YDR052C, strain DBF4, hits give low values
# [13] = locus YDR054C, strain cdc34, hits give low values
# [14] = locus YDR226W, strain ADK1, hits give low values
# [15] = locus YDR477W, strain SNF1, hits give low values
# [16] = locus YER123W, strain YCK3, hits give low values
# [17] = locus YER133W, strain GLC7, hits give low values
# [18] = locus YFL009W, strain cdc4, hits give low values
# [19] = locus YFL029C, strain CAK1, hits give low values
# [20] = locus YFR003C, strain YPI1, hits give low values
# [21] = locus YFR019W, strain FAB1, hits give low values
# [22] = locus YFR028C, strain CDC14, hits give low values
# [23] = locus YGR040W, strain KSS1, hits give low values
# [24] = locus YGR052W, strain FMP48, hits give low values
# [25] = locus YGR092W, strain DBF2, hits give low values
# [26] = locus YHR030C, strain SLT2, hits give low values
# [27] = locus YHR079C, strain IRE1, hits give low values
# [28] = locus YHR082C, strain KSP1, hits give low values
# [29] = locus YHR205W, strain SCH9, hits give low values
# [30] = locus YIL147C, strain SLN1, hits give low values
# [31] = locus YJL095W, strain BCK1, hits give low values
# [32] = locus YJL128C, strain PBS2, hits give low values
# [33] = locus YJL157C, strain FAR1, hits give low values
# [34] = locus YJR016C, strain ILV3, hits give low values
# [35] = locus YJR066W, strain TOR1 (second series), hits give low values
# [36] = locus YJR066W, strain TOR1, hits give low values
# [37] = locus YKL048C, strain ELM1, hits give low values
# [38] = locus YKL067W, strain YNK1, hits give low values
# [39] = locus YKL101W, strain HSL1, hits give low values
# [40] = locus YKL193C, strain SDS22, hits give low values
# [41] = locus YKL203C, strain TOR2, hits give low values
# [42] = locus YLR113W, strain HOG1, hits give low values
# [43] = locus YLR133W, strain CKI1, hits give low values
# [44] = locus YLR403W, strain SFP1, hits give low values
# [45] = locus YML070W, strain DAK1, hits give low values
# [46] = locus YMR001C, strain CDC5, hits give low values
# [47] = locus YMR205C, strain PFK2 (second series), hits give low values
# [48] = locus YMR277W, strain FCP1, hits give low values
# [49] = locus YNL006W, strain LST8, hits give low values
# [50] = locus YNL020C, strain ARK1, hits give low values
# [51] = locus YNL161W, strain CBK1, hits give low values
# [52] = locus YNL183C, strain NPR1, hits give low values
# [53] = locus YNL207W, strain RIO2, hits give low values
# [54] = locus YNL222W, strain SSU72, hits give low values
# [55] = locus YNL307C, strain MCK1 (second series), hits give low values
# [56] = locus YOL078W, strain AVO1, hits give low values
# [57] = locus YOL136C, strain PFK27, hits give low values
# [58] = locus YOR061W, strain CKA2, hits give low values
# [59] = locus YOR119C, strain RIO1, hits give low values
# [60] = locus YOR231W, strain MKK1, hits give low values
# [61] = locus YOR329C, strain SCD5, hits give low values
# [62] = locus YPL031C, strain PHO85, hits give low values
# [63] = locus YPL153C, strain RAD53, hits give low values
# [64] = locus YPL204W, strain HRR25, hits give low values
# [65] = locus YPL209C, strain IPL1, hits give low values
# [66] = locus YPL256C, strain CLN2, hits give low values
# [67] = locus YPR025C, strain CCL1, hits give low values
# [68] = locus YPR106W, strain ISR1, hits give low values
# [69] = locus YPR111W, strain DBF20, hits give low values
# [70] = strain NNK1, hits give low values
# [71] = strain TSCII, hits give low values
smiles,measurement,setting,value
Cc1ccc(NC(=S)C(C#N)C(=O)N2CCOCC2)c(C)c1 (configuration not stated),normalized growth,[1],0.993
same,normalized growth,[2],0.997
same,normalized growth,[3],0.988
same,normalized growth,[4],0.972
same,normalized growth,[5],0.991
same,normalized growth,[6],0.992
same,normalized growth,[7],0.988
same,normalized growth,[8],0.995
same,normalized growth,[9],0.991
same,normalized growth,[10],0.991
same,normalized growth,[11],1.04
same,normalized growth,[12],0.998
same,normalized growth,[13],0.99
same,normalized growth,[14],0.98
same,normalized growth,[15],1.05
same,normalized growth,[16],1.05
same,normalized growth,[17],1.05
same,normalized growth,[18],0.985
same,normalized growth,[19],0.995
same,normalized growth,[20],0.995
same,normalized growth,[21],1.01
same,normalized growth,[22],0.993
same,normalized growth,[23],1.05
same,normalized growth,[24],1.11
same,normalized growth,[25],1.02
same,normalized growth,[26],1.03
same,normalized growth,[27],1.04
same,normalized growth,[28],1.21
same,normalized growth,[29],0.908
same,normalized growth,[30],0.983
same,normalized growth,[31],1.02
same,normalized growth,[32],0.937
same,normalized growth,[33],1.02
same,normalized growth,[34],0.991
same,normalized growth,[35],1.05
same,normalized growth,[36],1.19
same,normalized growth,[37],1.01
same,normalized growth,[38],1.02
same,normalized growth,[39],1.01
same,normalized growth,[40],0.983
same,normalized growth,[41],1.09
same,normalized growth,[42],1.07
same,normalized growth,[43],1.03
same,normalized growth,[44],0.957
same,normalized growth,[45],1.05
same,normalized growth,[46],0.994
same,normalized growth,[47],1.03
same,normalized growth,[48],0.989
same,normalized growth,[49],0.991
same,normalized growth,[50],1.04
same,normalized growth,[51],0.991
same,normalized growth,[52],1.18
same,normalized growth,[53],0.985
same,normalized growth,[54],0.991
same,normalized growth,[55],1.02
same,normalized growth,[56],0.985
same,normalized growth,[57],1.05
same,normalized growth,[58],1.01
same,normalized growth,[59],1.11
same,normalized growth,[60],1.11
same,normalized growth,[61],0.993
same,normalized growth,[62],1.04
same,normalized growth,[63],1.03
same,normalized growth,[64],1.06
same,normalized growth,[65],0.99
same,normalized growth,[66],1.06
same,normalized growth,[67],0.997
same,normalized growth,[68],1.01
same,normalized growth,[69],1
same,normalized growth,[70],0.999
same,normalized growth,[71],0.994
Clc1cccc(Nc2ncc(-c3ccc4c(c3)OCCCO4)s2)c1,normalized growth,[1],0.978
same,normalized growth,[2],0.989
same,normalized growth,[3],0.981
same,normalized growth,[4],0.98
same,normalized growth,[5],0.983
same,normalized growth,[6],0.988
same,normalized growth,[7],0.956
same,normalized growth,[8],1
same,normalized growth,[9],0.978
same,normalized growth,[10],0.986
same,normalized growth,[11],0.893
same,normalized growth,[12],0.986
same,normalized growth,[13],0.989
same,normalized growth,[14],0.988
same,normalized growth,[15],0.909
same,normalized growth,[16],0.864
same,normalized growth,[17],0.892
same,normalized growth,[18],0.99
same,normalized growth,[19],0.977
same,normalized growth,[20],0.985
same,normalized growth,[21],0.898
same,normalized growth,[22],0.963
same,normalized growth,[23],0.905
same,normalized growth,[24],0.862
same,normalized growth,[25],0.88
same,normalized growth,[26],0.67 (active)
same,normalized growth,[27],0.663
same,normalized growth,[28],0.951
same,normalized growth,[29],0.824
same,normalized growth,[30],0.973
same,normalized growth,[31],0.731
same,normalized growth,[32],0.951
same,normalized growth,[33],0.894
same,normalized growth,[34],0.994
same,normalized growth,[35],0.902
same,normalized growth,[36],0.95
same,normalized growth,[37],0.965
same,normalized growth,[38],0.927
same,normalized growth,[39],0.923
same,normalized growth,[40],0.985
same,normalized growth,[41],1.01
same,normalized growth,[42],0.682 (active)
same,normalized growth,[43],0.866
same,normalized growth,[44],0.881
same,normalized growth,[45],0.872
same,normalized growth,[46],0.984
same,normalized growth,[47],0.894
same,normalized growth,[48],0.968
same,normalized growth,[49],0.995
same,normalized growth,[50],0.86
same,normalized growth,[51],0.982
same,normalized growth,[52],0.799
same,normalized growth,[53],0.987
same,normalized growth,[54],0.98
same,normalized growth,[55],0.864
same,normalized growth,[56],0.972
same,normalized growth,[57],0.873
same,normalized growth,[58],0.86
same,normalized growth,[59],0.953
same,normalized growth,[60],0.759
same,normalized growth,[61],0.984
same,normalized growth,[62],0.889
same,normalized growth,[63],0.872
same,normalized growth,[64],0.86
same,normalized growth,[65],0.983
same,normalized growth,[66],0.717 (active)
same,normalized growth,[67],0.968
same,normalized growth,[68],0.971
same,normalized growth,[69],0.959
same,normalized growth,[70],0.974
same,normalized growth,[71],0.971
